For 23 sequences, sensor-assay potency score (higher = more potent) results are on record in the OligoGym collection.
Further: reference of the scale not given here.

One assay addresses GRAMD1C. Put plainly: pooled miR-30 sensor sort-seq; sequence = guide strand. Particulars: shRNA.
In the case of TTGCTATAGAAACATAGCCAGT, the sensor-assay potency score (higher = more potent) was -1.61.
Same read-out and setting: next, TAACAAATCTGATTCAAGCTGT: 0.354; TAGTCCTCCAAAGAACTCCAGG: -0.901; TTTTGATGAATTTCCATCGAAT: -0.801.
On the same count and under the same terms, next, TAACTCTTGAAAAAATATCTGA: -0.51; TTGATAGTCAGTACACTTGTAC: 0.115.
Same read-out and setting: next, TACATCTTCCTGTAAGTCGGTG: -0.625; TATAAAGCAACTTACTTCGATA: -0.838.
As to TTCATTTTTATTCAAGTCCAGT, the sensor-assay potency score (higher = more potent) is -0.865.
On the same count and under the same terms, as for ATAATCATCATCAACATGCAGA, the figure is 0.0723; as for TATTCTTCTGAATAGTTTCTGC, -0.573.
TTATTTAGTAGATCAAACGTTT had a sensor-assay potency score (higher = more potent) of -0.243.

A further assay deals with GRHL3. The description is as above. Particulars: shRNA.
Sequence TTGATCTGGCAGACAGCACGGT displayed a sensor-assay potency score (higher = more potent) of -0.0201.
As to TTTGTGGCAGCTGTCAACGGGT, the sensor-assay potency score (higher = more potent) was -0.745.
In turn, TATTCTTCTTGAGCAAATCTGG gave a sensor-assay potency score (higher = more potent) of -0.748.
TTTAGCAGCCGCACAGACCTGA displayed a sensor-assay potency score (higher = more potent) of -0.237.
As for TCACAGAAGATCTTGATCTGGC, the sensor-assay potency score (higher = more potent) was found to be 0.419.
Same read-out and setting: next, TTGACTAAGATTCCTCGCTTGC: -0.416.
On the same count and under the same terms, next, TAGGTCGTCTCATTGCCCCTGA: 0.415.
Take TTTTGTGAGGAAAAGTCTGTGC: the sensor-assay potency score (higher = more potent) was -0.211.
The same measure, in the same setting: as for TAGTGTAAGAGAATTTCTGCAA, the figure is 0.49.
The same measure, in the same setting: next, TTGCATTTCTTGTAGACTTTGT: -0.218; TTTTCTAGGTACGTCTTCCAGG: -0.466.
